Screening data: PubChem, NMMLSC
BoNT A protease = BoNT A light chain protease inhibition. multiplex microsphere protease substrate cleavage, flow cytometry. inhibition, % at 10 µM. 360,000 tested, 0.17% active. AID 588499
BoNT-F LC inh = BoNT F light chain protease inhibition; Multiplex microsphere protease cleavage assay, flow cytometry; inhibition, % at 10 µM; 360,000 tested, 0.22% active; in the data active means inhibition above about 35%, passing the limit was not always enough; inconclusive means no clear call, values can overlap the other calls
Anthrax LF inh2 = inhibitors of Bacillus anthracis lethal factor protease; P15917; multiplex microsphere protease cleavage assay, LF; inhibition, % at 10 µM; 360,000 tested, 0.12% active; AID 588501
Target sequence (P15917 whole entry, looked up): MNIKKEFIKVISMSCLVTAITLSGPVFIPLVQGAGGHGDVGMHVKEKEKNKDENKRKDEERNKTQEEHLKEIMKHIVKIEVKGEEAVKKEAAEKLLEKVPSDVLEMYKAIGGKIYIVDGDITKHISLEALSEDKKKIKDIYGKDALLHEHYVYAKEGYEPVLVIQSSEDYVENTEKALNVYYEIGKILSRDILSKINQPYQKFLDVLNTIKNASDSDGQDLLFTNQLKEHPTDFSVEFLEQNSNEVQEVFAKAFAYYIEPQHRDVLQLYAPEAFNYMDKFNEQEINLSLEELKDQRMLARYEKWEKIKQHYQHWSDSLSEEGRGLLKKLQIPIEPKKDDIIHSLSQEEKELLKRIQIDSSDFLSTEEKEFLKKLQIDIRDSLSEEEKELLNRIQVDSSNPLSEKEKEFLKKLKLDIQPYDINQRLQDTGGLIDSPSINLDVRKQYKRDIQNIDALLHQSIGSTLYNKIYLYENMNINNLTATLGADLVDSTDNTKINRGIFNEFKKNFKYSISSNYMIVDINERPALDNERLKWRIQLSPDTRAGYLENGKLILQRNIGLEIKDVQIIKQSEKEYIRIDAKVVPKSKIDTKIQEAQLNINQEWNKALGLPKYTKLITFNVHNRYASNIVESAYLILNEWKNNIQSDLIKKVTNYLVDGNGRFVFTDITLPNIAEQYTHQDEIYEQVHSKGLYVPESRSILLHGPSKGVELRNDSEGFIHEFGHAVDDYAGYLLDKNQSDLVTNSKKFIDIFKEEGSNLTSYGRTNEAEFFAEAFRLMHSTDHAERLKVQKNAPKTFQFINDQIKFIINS
Bead autofluor = flagged as autofluorescent in microsphere protease counterscreen; compound autofluorescence counterscreen, microsphere flow cytometry; stronger effect = higher value; fluorescence intensity (no concentration beside the values); 360,000 tested, 3.1% active; in the data active means fluorescence intensity above about 16000; inconclusive means no clear call, values can overlap the other calls
Large screens that a line does not name were inactive; ! = not confirmed by another sample. Compounds with a hit are over-represented: about 3.5% of the library has one in this group of screens. Unless noted, no stated cut-off is given here; in the data, active means inhibition above about 30%; inconclusive means no clear call, values can overlap the other calls; inactive means below that.

C=CCn1c(C)c(C=C2C(=O)NC(=O)NC2=O)c2ccccc21	BoNT A protease 33, BoNT-F LC inh inconclusive
Cc1cccc(NC(=O)C2CC(=O)OC23CCCCC3)c1 (configuration not stated)	none
CCCCn1c(N)c(-c2nc3ccccc3s2)c2c([N+](=O)[O-])nn(CC)c(=O)c21	none
CCC(=NCc1ccco1)c1c(O)n(C)c(=O)n(C)c1=O	none
Cc1ccc(NC(=S)N2CCN(C(=O)C3CCCO3)CC2)c(C)c1 (configuration not stated)	BoNT A protease inconclusive, Bead autofluor 22658
CC(C)NC(=O)N(C)C[C@@H]1OCc2cnnn2CCCC(=O)N([C@@H](C)CO)C[C@H]1C	none
O=c1oc2c(CN3CCCCC3)c(O)ccc2cc1-c1nc2ccccc2[nH]1	Bead autofluor 18384
CC1(C)CC(=O)c2c(O)cc(O)cc2O1	Bead autofluor 22477
COc1ccc(N2C(=O)CSC23CCCCC3)cc1	Bead autofluor 21829
Cc1csc(N=Nc2ccc(N(C)C)cc2)[n+]1[O-]	none
c1ccc2c(c1)NC1(CCCCC1)n1c-2nc2ccccc21	none
COc1ccc(-c2ccc(S(=O)(=O)N3CCCC3)cc2)cc1	none
O=C(NC1CCCC1)C(c1ccc(F)cc1)N(Cc1ccccc1)C(=O)c1csnn1 (configuration not stated)	none
C[C@@H]1Cn2cnc(C(=O)N[C@@H](C)c3ccccc3)c2C(=O)N1	none
Cc1cc(Br)ccc1NC(=O)CNC(=O)CSc1n[nH]c(N)n1	BoNT-F LC inh 40.0
Cn1c(CSc2ncccn2)nnc1SCC(=O)N1CCCCC1	none
O=C(NCc1ccccc1)c1cc(=O)nc2sc(-c3ccccc3)nn12	Bead autofluor 23048
CCOC(=O)CSc1nc2ccccc2c(=O)n1-c1ccc(C(=O)NCCOC)cc1	Bead autofluor 21747
CCOC(=O)C1=C(N)OC2=C(C(=O)CC(C)(C)C2)C1c1ccccc1OCC#N (configuration not stated)	Bead autofluor 20405
COc1nnc(-c2ccc(N3CCCCC3)c(NC(=O)C3CCCCC3)c2)c2ccccc12	none
Cc1[nH]nc(N=CC2=C(O)CC(C)(C)CC2=O)c1-c1ccc(Cl)cc1	BoNT A protease inconclusive, Bead autofluor 20907!
CCNC(=O)CN(CCc1ccccc1)S(=O)(=O)c1ccc(OC)cc1	Bead autofluor 16480
COc1cc2cc(C(c3nnnn3C(C)(C)C)N3CCc4ccccc43)c(=O)[nH]c2cc1OC (configuration not stated)	none
CCCCN1C(=O)C(CC(=O)NCc2cccc3ccccc23)CC(C(=O)N2CCOCC2)=C1C (configuration not stated)	none
OC(COc1cccc2ccccc12)CN1CCN(c2ccc(Cl)cc2)CC1 (configuration not stated)	BoNT-F LC inh 35
Cc1ccc([C@H]2C[C@@H](O)[C@H](n3cc(C4CC4)nn3)CN2C(=O)C2CCCCC2)cc1	none
C/C(=N\Nc1ncnc2sc(C)c(C)c12)c1ccccn1	BoNT A protease 40, BoNT-F LC inh 40
COc1ccccc1NC(=O)N(Cc1ccccc1)C1=NCC(C)S1 (configuration not stated)	Bead autofluor 22072
CS(=O)(=O)Nc1ccc(N2CCCCC2)c(Cl)c1	Bead autofluor 23555
Cn1c(NC(=O)c2ccc(F)cc2)c(-c2ccccn2)c(=O)c2ccccc21	none
CNS(=O)(=O)c1ccc(CNC[C@H]2O[C@@H](n3cc(C)c(=O)[nH]c3=O)C[C@@H]2O)cc1	none
Cc1nc2nc3c(cn2n1)C(=O)CCC3	Bead autofluor 21199
CC(=O)Nc1ccc(CN(C)c2c(C)nc3ccc(C(=O)N(C)Cc4ccccc4)cn23)cc1	none
COc1ccccc1C=NN=C(NN=Cc1ccccc1OC)NN=Cc1ccccc1OC	none
COC(=O)CSC(C(=O)Nc1ccc(C)c(C)c1)c1ccccc1 (configuration not stated)	Bead autofluor 22778
COc1ccc(O)c(-c2cc(-c3ccccc3Cl)[nH]n2)c1	none
CCCNC(=O)C1(C)CCCN(C/C=C/c2ccccc2)C1 (configuration not stated)	none
FC(F)(F)c1cc(C(F)(F)F)c2ccc(N3CCOCC3)nc2n1	none
Cc1nn(-c2ccccc2)c(Cl)c1/C=N/O	none
O=C(Cc1cccs1)Nc1ccc(S(=O)(=O)N2CCCCC2)cc1	BoNT-F LC inh inconclusive
CC1(C)CC(CCC(=O)Nc2ccc(S(N)(=O)=O)cc2)C(=O)O1 (configuration not stated)	BoNT A protease inconclusive, Bead autofluor 22673
N#Cc1c(NC(=O)CSC2=NCCS2)sc2c1CCCC2	Bead autofluor 16243
CCCS(=O)(=O)Nc1cc(C(F)(F)F)ccc1OCCOC	Bead autofluor 24565
c1ccc(Sc2nc(N3CCCCC3)nc(N3CCCCC3)n2)nc1	BoNT A protease inconclusive, Bead autofluor 19461
O=C(CSc1cccc(C(F)(F)F)c1)Nc1ccc(Cl)cc1Cl	BoNT A protease inconclusive, Bead autofluor 19968
O=C(Nc1ccccc1)c1ccc(N2CCN(c3ccccn3)CC2)c(S(=O)(=O)N2CCOCC2)c1	Bead autofluor 16676
CC(=O)OCCCN1C(=O)c2ccc(Br)cc2C1=O	BoNT A protease inconclusive, Bead autofluor 22144
O=C(c1ccc(CS(=O)c2ccccc2Cl)o1)N1CCN(C2CCCCC2)CC1 (configuration not stated)	none
O=C(Nc1ccc(Cl)c([N+](=O)[O-])c1)c1ccc(NCCCN2CCOCC2)c([N+](=O)[O-])c1	Bead autofluor 23261
COc1ccc(-c2nc3cc(NC(=O)Cc4ccc(OC)c(OC)c4)ccc3o2)cc1	Bead autofluor 16446
O=C(c1ccco1)N1CCN(C(=O)C2CCN(S(=O)(=O)c3cccs3)CC2)CC1	Bead autofluor 18565
Cc1cc(/C=C2/C(=O)N(C)C(=S)N2C)c(C)n1C1CC1	none
CCc1nc(SCC(=O)Nc2ccc3c(c2)OCCO3)c2oc3ccccc3c2n1	none
Cc1cc(/C=C2\C(=O)NC(=S)N(C)C2=O)c(C)n1C1CCCCC1	none
COc1ccccc1N1CCN(C(=O)CSc2ncccc2-c2nc3ccccc3[nH]2)CC1	Bead autofluor 21668
CC1CCC(NC(=O)CN2C(=O)C3CC=CCC3C2=O)CC1 (configuration not stated)	none
Nn1c(=O)c2ccccc2n2c(SCc3ccccc3)nnc12	none
O=C(c1c(F)cccc1F)N1CCCC(c2nc(-c3cccs3)no2)C1 (configuration not stated)	none
CCCN1CCN(C(=O)c2ccc(Sc3ccc(C)cc3)c(NC(C)=O)c2)CC1	Bead autofluor 24723
CC(C)Sc1nnc([C@@H](N)Cc2ccccc2)o1	Bead autofluor 16323
Cc1ccc(O)c(C(=O)c2cnc3c(c2)CN(CCC(C)C)C(=O)N3)c1	none
CC(C)C[C@H]1CN(CCCC[C@H]2CNC(=O)C(=O)N2Cc2ccccc2)C(=O)C(=O)N1CCC1CCCCC1	none
O=c1c2cc(F)ccc2sn1-c1ccccc1	BoNT A protease 35
Cc1ccc(NC(=O)c2ccccc2OCC(=O)c2ccc(F)cc2)cc1	none
